Screens deposited in PubChem by National Center for Advancing Translational Sciences (NCATS).
TDP1 block = blocks human tyrosyl-DNA phosphodiesterase 1; actives 0.28% (n = 350,000); recombinant TDP1, AlphaScreen DNA substrate cleavage; AID 485290; Q9NUW8; Potency, µM (doses to about 130 µM), for inactives: at the top dose activity change, negative = inhibition, actives largely listed as inhibitors; also: potency is read from the fitted curve at half-maximal effect; % is scaled to controls: 0 for no effect and ±100 for the full control effect; nearly all actives have a fitted effect of over 40% in size
Target sequence (Q9NUW8 whole entry, looked up): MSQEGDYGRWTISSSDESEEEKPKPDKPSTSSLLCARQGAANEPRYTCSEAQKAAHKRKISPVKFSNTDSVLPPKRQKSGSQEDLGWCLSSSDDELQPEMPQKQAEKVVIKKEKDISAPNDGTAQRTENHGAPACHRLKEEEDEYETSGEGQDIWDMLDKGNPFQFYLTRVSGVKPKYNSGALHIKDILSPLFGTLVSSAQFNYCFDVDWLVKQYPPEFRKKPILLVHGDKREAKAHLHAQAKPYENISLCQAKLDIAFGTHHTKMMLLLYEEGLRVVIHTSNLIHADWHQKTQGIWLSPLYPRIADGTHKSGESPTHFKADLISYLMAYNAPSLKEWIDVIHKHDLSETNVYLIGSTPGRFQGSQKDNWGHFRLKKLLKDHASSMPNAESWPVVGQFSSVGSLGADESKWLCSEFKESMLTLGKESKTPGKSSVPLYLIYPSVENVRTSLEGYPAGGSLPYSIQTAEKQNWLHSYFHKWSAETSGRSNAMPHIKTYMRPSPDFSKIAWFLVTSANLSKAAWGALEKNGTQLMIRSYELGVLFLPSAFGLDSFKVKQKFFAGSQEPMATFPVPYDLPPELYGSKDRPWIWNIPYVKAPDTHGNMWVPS
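Recombinant E. coli-expressed Tdp1 (1 nM) preincubated with compound 15 min at RT, then 5'-biotin/3'-phosphotyrosine-FITC DNA substrate (15 nM) added for 5 min. AlphaScreen beads (10 ug/ml) added, 10 min RT; tyrosine-FITC cleavage read as signal loss.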
TDP1 cell noCPT = qHTS for Inhibitors of human tyrosyl-DNA phosphodiesterase 1 (TDP1): qHTS in cells in absence of CPT | DT40 Tdp1-/- hTDP1 cells, no CPT, ATP luminescence, 48 h | Potency, µM (highest dose often 46.2 µM), without a hit: top-dose activity change, negative = growth inhibition, most hits filed as inhibitors | actives 15% (n = 420,000) | AID 686978, 2013; also: potency is read from the fitted curve at half-maximal effect; % is scaled to controls: 0 for no effect and ±100 for the full control effect; nearly all actives have a fitted effect of over 55% in size
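No-CPT arm: Tdp1-/-;hTDP1 DT40 cells (400/well) plus compounds, incubated ≥48 hr at 37 °C. Readout CellTiter-Glo luminescence.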
TDP1 cell CPT = growth inhibition of DT40 Tdp1-/-;hTDP1 cells with camptothecin (screen for TDP1 inhibitors); actives 12% (n = 420,000); Potency, µM (doses to about 46.2 µM), inactives show at the highest dose activity change, negative = growth inhibition, most hits filed as inhibitors; chicken DT40 Tdp1-/-;hTDP1 cells + 20 nM CPT, ATP luminescence, 48 h; AID 686979; also: potency is read from the fitted curve at half-maximal effect; % is scaled to controls: 0 for no effect and ±100 for the full control effect; nearly all actives have a fitted effect of over 55% in size
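Cell growth measured by CellTiter-Glo luminescence after a minimum 48 h, 37 C compound exposure with 20 nM CPT in Tdp1-knockout DT40 cells stably expressing hTDP1, seeded 400/well; qHTS titration format.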
TGFb SMAD3 inh = blocks TGF-b signaling | HepG2 CAGA-GFP TGF-b/SMAD3 reporter, GFP fluorescence, 18 h; TGF-beta stimulated, 500 pg/mL final | Potency, µM (highest dose often 46.1 µM), for inactives: at the top dose activity, negative = inhibition, most hits filed as inhibitors | actives 1.2% (n = 410,000) | AID 588855; also: potency is read from the fitted curve at half-maximal effect; % is scaled to controls: 0 for no effect and ±100 for the full control effect; nearly all actives have a fitted effect of over 65% in size
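GFP signal (ex488/em500-530) from TGF-beta-stimulated HEPG2 CAGA-GFP cells, 500 pg/mL final, 18 h at 37 degrees C in DMEM plus 1% FBS, normalized to unstimulated and DMSO-stimulated controls.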
HepG2 viability = kills HepG2 cells in TGF-b inhibitor counter-screen | HepG2 CAGA-GFP viability, ATP luminescence, 18 h | Potency, µM (top dose mostly 46.1 µM), without a hit: at the top dose activity change, negative = cytotoxicity, most hits filed as cytotoxic | actives 0.76% (n = 410,000) | AID 588856; also: potency is read from the fitted curve at half-maximal effect
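HepG2 CAGA-GFP cells (1000/well, DMEM with 1% FBS) received compound, then TGF-beta at 500 pg/mL final, and were incubated 18 hours at 37 degrees C. Viability was read by CellTiter-Glo luminescence. Media-only wells were set as complete cell-killing and DMSO as no toxicity.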
IL1B secr inh = inhibitors of inflammasome signaling (IL-1 beta secretion). THP-1 LPS/ATP IL-1B secretion, AlphaLISA, 16 h; stronger effect = lower value. activity change, % at 57.5 µM. actives 4.7% (n = 360,000); in the data active = activity change below about -50%; inconclusive = mostly about -30% to -49%; also: % is scaled to controls: 0 for no effect and ±100 for the full control effect
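THP-1 cells pretreated 1 hr with compounds (up to 57.5 uM final), then stimulated with LPS (250 ng/mL final) plus ATP (1.25 mM final); secreted IL-1B measured by AlphaLISA after 16 hr, decreased signal indicating inhibition.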
* = called active by the depositor; i = inactive; ? = inconclusive; . = no result shown; [ ] = another dose, or the depositor's remark. In the library only some 18% were active in any assay of this set; here they are far more common. Unless noted, calls follow the shape of the dose curve; as a rule, active = well fitted curve in the direction sought with a large enough effect; inconclusive = small, poorly fitted or top-dose-only effect, or another doubt; inactive = no such curve, though single readings can be large; an effect the other way counts as inactive or inconclusive.

SMILES	TDP1 block	TDP1 cell noCPT	TDP1 cell CPT	TGFb SMAD3 inh	HepG2 viability	IL1B secr inh
Cc1ccc(-c2cc(-c3ccc(Cl)cc3)c(C#N)c(N)n2)o1	1%	9.2µM*	6.5µM*	?	-23%	-6
Cc1ccc(-n2c(SCC(=O)N3CCOCC3)nnc2-c2ccncc2)cc1	2%	0%	-1%	0%	-1%	-3
COC(=O)C1(C)CCCC2(C)C1CCC13OCC(CC21)C(O)(C(C)C)C3O (stereo not drawn)	.	-10%	-18%	-11%	-19%	22
COC(=O)[C@H](Cc1ccccc1)NCCCn1cnc(C(=O)Nc2ccc(C)c(C)c2)n1	.	18µM*	?	?	-19%	2
O=C(Nc1cccc(S(=O)(=O)N2CCOCC2)c1)c1cccc(S(=O)(=O)N2CCCC2)c1	-3%	-30%	-13%	-12%	-23%	33
CN(C)CCN(Cc1cc2cc3c(cc2[nH]c1=O)OCO3)C(=S)NCc1ccco1	0%	-23%	-26%	-20%	-7%	0
O=C(Nc1ccc(F)cc1F)C1CCN(c2ncccn2)CC1	-7%	?	?	4%	-14%	.
O=C(NC(c1ccc(Cl)cc1)c1ccsc1)C1CCN(CCOc2ccc(Cl)cc2)CC1 (stereo not drawn)	.	?	?	?	-108%	-68*
COc1ccc(/C=C2\Sc3ccc(C(=O)NCC4CCCO4)cc3N(C)C2=O)cc1 (stereo not drawn)	1%	-18%	?	?	-46%	7
COc1cccc(Oc2nccc(N(C)C)c2C#N)c1	.	-7%	-5%	-4%	-2%	-19
COc1ccc(OC)c(N2Cc3cc(C)c(C)cc3C2)c1	4%	26µM*	?	-5%	-17%	-1
COc1ccc(OC)c(CCNC(=O)c2cc3cccc4c3n2CCS4)c1	3%	?	?	?	-19%	.
COc1ccc2[nH]c3c(N4CCC(O)(c5cccc(C(F)(F)F)c5)CC4)ncnc3c2c1	6%	21µM*	21µM*	?	-98%	-15
CCOC(=O)c1sc(NC(=O)C2c3ccccc3Oc3ccccc32)c(C#N)c1C	-4%	16µM*	12µM*	?	-26%	.
CCc1nc2ccc(C(=O)NCC3CCCCC3)cn2c1N(CCC(C)C)CCN(C)C	.	26µM*	18µM*	?	-105%	18
CC(CC(=O)Nc1cccc(F)c1)S(=O)(=O)c1ccc2c(c1)NC(=O)CO2 (stereo not drawn)	2%	2%	-30%	-11%	3%	17
CC1(C)C(=O)C(c2ccccc2)=C2CN3C(=O)N(CCc4ccccc4)C(=O)C3(Cc3ccccc3)C=C21 (stereo not drawn)	9%	.	.	.	.	.
O=S(=O)(Nc1cc(F)ccc1F)c1cccc2nonc12	-3%	13%	-14%	2%	2%	23
CC(C)OP(=O)(OC(C)C)/C(C=O)=N\Nc1ccc([N+](=O)[O-])cc1	.	?	16µM*	?	-81%	-90*
COC(=O)[C@]12CCCCC=C1N(Cc1ccco1)C(=O)[C@H](CC(=O)N1CCC(c3ccccc3)CC1)C2	.	?	?	.	.	-30
Cc1cc(Nc2ccc(Cl)cc2)n2cnnc2n1	5%	-21%	2%	-3%	-3%	.
CC(=O)C1=CCC(c2ccccc2)N(S(C)(=O)=O)C1 (stereo not drawn)	.	10%	-2%	-8%	-4%	-13
Clc1cccc(-n2cc(-c3ccccc3)c3c(N4CCCCC4)ncnc32)c1	-8%	23µM*	16µM*	-1%	0%	.
O=[N+]([O-])c1cccc2ccc(/C=C/c3ccc(F)cc3)nc12	0%	?	?	?	-20%	6
Cn1nc(-c2ccccn2)nc2c(=O)n(C)c(=O)nc1-2	-1%	0.52µM*	0.65µM*	2.2µM*	2.8µM*	-94*
SMILES	TDP1 block	TDP1 cell noCPT	TDP1 cell CPT	TGFb SMAD3 inh	HepG2 viability	IL1B secr inh
CCOC(=O)c1c(-c2ccccc2)csc1NC(=O)COc1ccc2c(C)cc(=O)oc2c1	0%	12µM*	?	-16%	5%	-20
Cc1cc(Nc2cccc(Cl)c2)nc2ccc(NC(=O)c3cccnc3)cc12	7%	8.2µM*	13µM*	16µM*	13µM*	.
Cc1nc(C)c(-c2ccc(SCC(=O)Nc3ccccc3)nn2)s1	2%	26µM*	23µM*	-26%	-3%	i
CCn1c(=O)c2cc(C(=O)N(CCCOC(C)C)Cc3ccco3)sc2c2ccccc21	2%	21µM*	?	?	-17%	.
CCOc1ccc(/C=N/NC(=O)c2ccc(CSc3nc4ccccc4[nH]3)cc2)cc1	-1%	23µM*	23µM*	-16%	-20%	21
Cc1ccc(SC(CC(=O)c2ccc(F)cc2)C(=O)O)cc1 (stereo not drawn)	.	26µM*	?	3%	-12%	-96*
O=C(Nc1ccc(Cl)cn1)c1ccc(Br)c(S(=O)(=O)N2CCCCC2)c1	-4%	?	23µM*	1%	-2%	-7
O=C(CN(Cc1ccccc1)C(=O)CCC(=O)Nc1ccccn1)NCc1ccco1	-4%	?	6%	9%	8%	0
CCOCCCNC(=O)/C(C#N)=C/c1ccc(Cl)c([N+](=O)[O-])c1	-3%	7.3µM*	2.6µM*	?	-58%	-29
Cc1noc(C)c1COC(=O)c1cc(F)c(F)cc1Cl	2%	-3%	-3%	-3%	1%	-2
c1ccc(Cn2c(CN3CCCC3)nc3ccccc32)cc1	4%	16µM*	?	-1%	-20%	-20
O=C(c1nc(-c2ccc(Cl)cc2)n2c1CCCCC2)N1CCN(c2ccc(F)cc2)CC1	11%	10µM*	23µM*	?	-31%	.
Cc1ccc(S[C@@H](CCN2CC[C@H](O)CCC2=O)c2ccccc2)cc1	.	-11%	11%	?	-5%	5
COC(=O)c1ccc(N2CCc3ccccc32)c([N+](=O)[O-])c1	.	-10%	?	-3%	1%	0
COC(=O)c1sccc1S(=O)(=O)N1CCN(c2ccccc2OC)CC1	8%	?	-26%	3%	-4%	.
CC(C)C[C@@H](COCc1ccc([N+](=O)[O-])cc1)N1CCN(C(=O)c2ccc(C(F)(F)F)cc2)CCC1=O	.	16µM*	?	.	.	-24
CCn1c(CN2CCN(c3cccc(Cl)c3)CC2)nc2c1c(=O)[nH]c(=O)n2C	6%	18µM*	?	?	-14%	.
